The results in this text go back to PubChem BioAssay AID1259399 (Fisher Drug Discovery Resource Center, 2018).

Each structure is given as a SMILES string. The campaign covered roughly 160,000 compounds. About 240 (0.15%) were called active. No stated cut-off is given here; in the data, active means inhibition above about 40%; inactive means the rest. The entries come from a sample that favours actives as a whole.

As a reminder, the inhibition is the drop in the measured response relative to a control, in per cent.

Sequence of Cyclic GMP-AMP synthase (Mus musculus) (Q8C6L5 whole entry, looked up): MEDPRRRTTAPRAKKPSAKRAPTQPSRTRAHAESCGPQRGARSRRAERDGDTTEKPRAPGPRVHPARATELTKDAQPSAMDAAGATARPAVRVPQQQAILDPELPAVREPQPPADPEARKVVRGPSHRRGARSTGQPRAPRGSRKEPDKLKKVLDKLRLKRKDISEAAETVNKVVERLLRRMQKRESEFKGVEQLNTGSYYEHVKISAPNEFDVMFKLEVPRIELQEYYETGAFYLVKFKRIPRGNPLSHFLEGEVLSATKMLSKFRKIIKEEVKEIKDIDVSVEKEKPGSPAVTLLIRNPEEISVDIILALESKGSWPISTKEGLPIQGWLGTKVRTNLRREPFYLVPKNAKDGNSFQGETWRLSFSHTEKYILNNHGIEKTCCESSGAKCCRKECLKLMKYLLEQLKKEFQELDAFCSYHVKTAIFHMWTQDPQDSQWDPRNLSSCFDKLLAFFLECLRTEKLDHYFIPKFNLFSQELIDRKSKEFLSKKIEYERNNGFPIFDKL

This test addresses Cyclic GMP-AMP synthase (Mus musculus) (UniProt Q8C6L5). Kind of test: cyclic GMP-AMP synthase inhibitors, mouse, primary biochemical chemiluminescence (AID 1259399).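 Further: 0% = negative control wells and 100% = reference inhibitor with no enzyme activity.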 Particulars: recombinant cGAS, Kinase-Glo ATP depletion luminescence; at 12.5 µM; hits give high values.
For `Cc1cc(OC(=O)c2ccc(OC(C)C)cc2)c([N+](=O)[O-])c(=O)[nH]1`, the inhibition was -0.422% (inactive). Next, `CCc1cc(N2CCN(c3ccccc3F)CC2)nc(SCc2cccc(C(=O)NCC3CCCO3)c2)n1` (stereo not given): -4.77% (inactive). Next, `Cc1ccccc1N(CCCN1C(=O)c2cccc3cccc(c23)C1=O)C(=O)c1ccc([N+](=O)[O-])cc1`: 2.98% (inactive); `CCOc1c(Br)cc(Br)cc1CNCC(=O)N1CCCC1`: -7% (inactive). In the case of `CCc1ccc(-c2nn(-c3ccccc3)cc2C=NO)cc1`, the inhibition is -6.62% (inactive).

With `Cc1ccc(C)c(CN2CCN(c3nc4c(c(=O)[nH]c(=O)n4C)n3CCC(C)C)CC2)c1`, the inhibition was -1.17% (inactive). In the case of `O=C(CCC1CCN(C23CC4CC(CC(C4)C2)C3)CC1)Nc1ccccc1Cl`, the inhibition is -11% (inactive). Next, `COC(=O)c1ccccc1NC(=O)N1CCc2ccccc2C1c1ccc(F)cc1` (stereo not given): -8.08% (inactive). Next, `CCc1nc2c(OCCOc3ccc(F)cc3)cccn2c1N(C)C(C)=O`: -2.77% (inactive); `O=C(O)CN1C(=O)/C(=C\c2cccc(Cl)c2Cl)SC1=S`: 6.94% (inactive). As for `COc1ccc(C(C)=O)cc1COc1ccc(C#N)cc1`, the inhibition is -12.7% (inactive).

On to `COCCCn1c(CN2CCCC(C(=O)c3ccccc3)C2)cnc1S(C)(=O)=O` (stereo not given), for which the inhibition is -11% (inactive). With `COCCN(CCOC)Cc1cc(=O)oc2cc(-c3ccccc3)c(O)cc12`, the inhibition was 2.45% (inactive). With `Cc1[nH]c2c(c1C(=O)NCCOc1ccccc1F)C(=O)CCC2`, the inhibition is -9.39% (inactive). For `Brc1ccc(N=c2oc3ccccc3cc2-c2nc3ccccc3[nH]2)cc1`, the inhibition is -0.816% (inactive). As for `CCCC1(C2CCN(C(=O)[C@H]3C[C@@H]4C=C[C@H]3C4)CC2)NC(=O)N(CCc2cccs2)C1=O` (stereo not given in full), the inhibition is -8.91% (inactive). Turning to `COc1cccc(C(=O)N(Cc2cccc(OS(=O)(=O)c3ccc(F)cc3)c2)Cc2ccco2)c1`, the inhibition is -0.277% (inactive). Consider `O=C(NC(c1ccccc1)c1ccc(Cl)cc1)C1CC1(c1ccccc1)c1ccccc1` (stereo not given), for which the inhibition was -5.82% (inactive).

Turning to `O=c1n(Cc2noc(-c3ccoc3)n2)nnn1-c1cccs1`, the inhibition is -17.5% (inactive). Turning to `COc1cc(/C=C2/C(=O)N(c3ccc(Cl)c(Cl)c3)N=C2C)ccc1O`, the inhibition is 27.3% (inactive). On to `COCCCN1COc2ccc3c(=O)c(Oc4ccc(OC)cc4)coc3c2C1`, for which the inhibition was -1.41% (inactive). With `CNC(=O)CN(Cc1cccc(Br)c1)C1CC1`, the inhibition is -8.9% (inactive). Take `CC1=C(C(=O)OCC(C)C)C23C(=O)c4ccccc4C2(OC(=N)C3C#N)O1` (stereo not given): the inhibition was -3.99% (inactive).

For `COc1ccc(CC(=O)NNC(=O)c2cccn(Cc3ccc(F)cc3)c2=O)cc1`, the inhibition was -6.25% (inactive). Next, `O=C1OC(c2ccc(Cl)cc2)=NC1=Cc1ccc(N2CCOCC2)s1`: -5.28% (inactive); `CCOc1ccc(C2c3[nH]c4ccccc4c3CCN2C(=O)CSC)cc1` (stereo not given): -3.44% (inactive). Take `Cc1nc(N2CCOCC2)ncc1-c1cc(=O)[nH]c(N2CCc3ccccc3C2)n1`: the inhibition was -6.34% (inactive). As to `CCCN1CCN(S(=O)(=O)c2[nH]ncc2C(=O)OCC)CC1`, the inhibition was -10.5% (inactive). As to `CC(Nc1ccc([N+](=O)[O-])cc1S(=O)(=O)N1CCOCC1)c1ccc(F)cc1F` (stereo not given), the inhibition was -8.24% (inactive). Consider `CCCOc1nn(CCC)cc1C(=O)Nc1nccs1`, for which the inhibition was -6.36% (inactive).

Regarding `O=C(Cc1ccccc1)N1CC(=O)N(Cc2ccco2)CC(O)C1` (stereo not given), the inhibition was -3.15% (inactive). As for `CC1C(=O)N(c2ccc3c(c2)OCO3)CCN1C(=O)c1ccccc1Cl` (stereo not given), the inhibition was 0.748% (inactive). Regarding `COc1cc(CN(C)C(=O)c2c(C)noc2-c2ccccc2Cl)cc(OC)c1OC`, the inhibition is 2.4% (inactive). Regarding `c1ccc(Oc2cccc(-c3ccc4nnc(-c5ccc6nccnc6c5)n4c3)c2)cc1`, the inhibition was -8.11% (inactive).

With `Fc1ccc(CN2CCCn3cccc3C2c2ccoc2)cc1Cl` (stereo not given), the inhibition was 0.16% (inactive). On to `CC(C)(C)S(=O)(=O)c1ccc2nn(CC(=O)Nc3ccc(Cl)cc3)c(=O)n2n1`, for which the inhibition was -9.01% (inactive). With `N#Cc1ccc(-c2csc(NC(=O)c3cc([N+](=O)[O-])ccc3Cl)n2)cc1`, the inhibition was -5.77% (inactive).

`COC[C@H](C)NC(=O)Cc1sc(C)nc1C`: the inhibition was -2.6% (inactive). Take `CCCCn1nnnc1CSc1nc(C)c(C)c(C)c1C#N`: the inhibition is 0.584% (inactive).

With `CCCCc1nc(N2CCN(C(=O)Cc3cccs3)CC2)c2c(C)nn(-c3ccc(F)cc3)c2n1`, the inhibition is -4.18% (inactive). `O=C(Nc1ccc2c(c1)OCO2)c1cc2nc(-c3ccc(F)cc3)cc(C(F)(F)F)n2n1`: the inhibition is -6.41% (inactive). Turning to `COc1ccccc1NC(=O)c1ccc(-n2nc(-c3ccc(Cl)cc3)cc2N)cc1`, the inhibition was -3.87% (inactive). Take `Cc1nnc(SCC(=O)Nc2cccc(Cl)c2)c2c1cnn2-c1ccc(F)cc1`: the inhibition was -13.2% (inactive).

On to `C=CCN1C(=O)C2(CC(=O)N(CCc3cccc(OC)c3)C2=O)c2cc(OC)ccc21` (stereo not given), for which the inhibition is -2.01% (inactive). As to `CCOC(=O)C1=C(C)N=c2s/c(=C\c3ccc(Cl)c(Cl)c3)c(=O)n2C1c1cccs1` (stereo not given), the inhibition is -4.71% (inactive). Next, `COCCCN(CC(=O)N1CCc2sccc2C1COc1ccc(Cl)c(C)c1)C(=O)c1cccc(OC)c1` (stereo not given): -4.66% (inactive); `COc1ccc(C(=O)N(Cc2ccc(F)cc2)Cc2cc(NC(=O)c3ccco3)ccc2N(C)C)cc1`: -0.342% (inactive). For the compound `CC(C)(C)c1cc2nc(C(=O)NCCc3ccccn3)cc(-c3ccccc3F)n2n1`, the inhibition is -5% (inactive). As to `COc1ccc(C23CC4CC(CC(C(=O)NC5CC5)(C4)C2)C3)cc1`, the inhibition is -7.85% (inactive).

In the case of `Cc1ccc(N(CCCCN2C(=O)c3ccccc3C2=O)C(=O)/C=C/c2ccccc2Cl)cc1`, the inhibition was -4.6% (inactive).

As to `COc1cccc(C(CN2CCN(C(=O)c3oc4ccccc4c3C)CC2)OCc2cccc(Cl)c2)c1` (stereo not given), the inhibition is -3.76% (inactive). Turning to `Cc1ccccc1-n1cc(CN(C)C(=O)c2cn(Cc3cccc4ccccc34)nn2)cn1`, the inhibition was -7.32% (inactive). For the compound `CC(C)CN(Cc1ccc(OS(=O)(=O)c2ccc(F)cc2)cc1)S(=O)(=O)c1ccc(Cl)cc1`, the inhibition was -3.83% (inactive). `COc1ccc(C2NC(=O)N(C)C3=C2C(=O)N(Cc2ccc(F)cc2)C3)cc1` (stereo not given): the inhibition is -4.51% (inactive).

With `O=C1NC2(CCN(C(=O)COc3ccccc3)CC2)Nc2ccc(Cl)c(Cl)c21`, the inhibition was -6.89% (inactive). Next, `COc1ccc(CCN(Cc2ccc(C)o2)C(=O)CN(CCN2CCCC2)C(=O)c2ccccc2C)cc1OC`: -4.1% (inactive); `COc1ccccc1C1=NOC(CN(Cc2ccccc2Cl)C(=O)C2CCC2)C1` (stereo not given): -4.91% (inactive); `Cc1ccccc1-n1c(SCCCC(=O)N2CCN(C(=O)COCc3ccccc3)C(C)C2)nnc1-c1ccco1` (stereo not given): -5.31% (inactive). As for `CCOC(=O)c1ccccc1NC(=O)CSc1nnc(C)c2cnn(-c3ccccc3OC)c12`, the inhibition was -1.28% (inactive). For the compound `NCCOCc1ccc(-c2ccc(F)c(CO)c2)cc1`, the inhibition was -21.2% (inactive). Regarding `O=C(Nc1cccc(-c2cccc(-c3ccc(F)cc3)n2)c1)c1c(F)c(F)c(F)c(F)c1F`, the inhibition is -6.45% (inactive). Take `CC(C)(C)S(=O)(=O)c1ccc(N2CCN(c3ccc(Cl)cc3)CC2)nn1`: the inhibition was -8.96% (inactive). For `CCOc1ccc(/C=C2/SC(=S)N(CC(=O)O)C2=O)cc1`, the inhibition was -7.17% (inactive).

In the case of `Cc1ccc2nc(-c3ccc([N+](=O)[O-])cc3)nc(-c3ccccc3)c2c1`, the inhibition was -7.39% (inactive). For `CC(C)N(CC(=O)N(Cc1ccc(F)cc1)Cc1ccco1)C(=O)c1ccc(-c2ccccc2)cc1`, the inhibition is -5.81% (inactive). `COc1ccc(CCNC(=O)CCc2cc3c(n2-c2ccc(OC)cc2)-c2ccccc2CC3)cc1`: the inhibition was -9.29% (inactive).

As to `O=C(CN1CCCC1Cn1cccn1)NCCc1ccc(F)cc1` (stereo not given), the inhibition was -4.22% (inactive). Regarding `COCCCN(CC(=O)N1CCc2sccc2C1c1ccc(C)cc1)C(=O)c1ccc(C)c([N+](=O)[O-])c1` (stereo not given), the inhibition was -4.86% (inactive). For the compound `CC(C)OCCNC(=O)c1ccc(-c2cc(-c3ccccc3)n[nH]2)cc1`, the inhibition was -2.09% (inactive).

On to `CC(C)c1nnsc1C(=O)N1CCC2(CC1)C(=O)NCCN2C`, for which the inhibition is -8.76% (inactive).

As to `O=C(CCN1C(=O)COc2ccccc21)N1CCC2(CCCO2)CC1`, the inhibition was -9.44% (inactive).

In the case of `CC(Oc1ccccc1C(N)=O)c1ccccc1Cl` (stereo not given), the inhibition was -1.52% (inactive). With `c1cc(C2CCN(C3CCC4(CCNCC4)CC3)CC2)ccn1`, the inhibition was -9.51% (inactive). For `CCn1c(=O)c(C(=O)NCC2CCCO2)nn(-c2ccccc2F)c1=O` (stereo not given), the inhibition is -8.2% (inactive). For `C=CCN(Cc1cccnc1)C(=O)C1CCCN1C(=O)C1CCCCC1` (stereo not given), the inhibition is -14.1% (inactive).

For `CSc1cccc(NC(=O)NCCNc2cc(-n3ccnc3C)nc(C)n2)c1`, the inhibition was -12.2% (inactive).

As for `C/C(=N/OC(=O)C1CC1(c1ccccc1)c1ccccc1)c1ccccc1` (stereo not given), the inhibition was -5.77% (inactive). As to `O=c1c(O)c(Br)ccc2c(Br)c(O)c(O)c(O)c12`, the inhibition is 71.1% (active). Next, `CCOC(=O)CN(C(=O)c1cc(C)oc1C)[C@H]1[C@H](OC)[C@@H]2O[C@H]1c1ccccc12`: -0.832% (inactive).

Turning to `CCCCn1c(SCc2nnc(C)o2)nc2sc(C)c(C)c2c1=O`, the inhibition is -8.28% (inactive). Take `Cc1ccc(C)c(Cn2ccnc2CN(CC(C)C)C(=O)c2cccc(F)c2)c1`: the inhibition was -11.5% (inactive).

Consider `COc1ccc(-n2ccnc(SCc3ccc(C)cc3)c2=O)cc1Cl`, for which the inhibition is -6.1% (inactive). As for `COc1ccc(-n2c(SCC(=O)N3CCN(C(=O)C(c4ccccc4)c4ccccc4)C(C)C3)nnc2-c2cccc(OC)c2)cc1` (stereo not given), the inhibition is -6.69% (inactive). Turning to `COc1ccc2[nH]c3c(c2c1)CCN(C(=O)COCc1ccccc1)C3COCc1ccccc1` (stereo not given), the inhibition was -10.3% (inactive). Take `COc1ccccc1C(=O)N1CCN(c2ccc(F)cc2)C(=O)C1C` (stereo not given): the inhibition was -4.08% (inactive).
